Source: PubChem BioAssay (Johns Hopkins Ion Channel Center)
KCNQ2 block = rat KCNQ2 potassium channel inhibitors, primary screen, cell-based, CHO-K1, FluxOR thallium flux, B-score | Potassium voltage-gated channel subfamily KQT member 2 (Rattus norvegicus), O88943 | 20 min; active compounds read low | B-score at 10 µM | 310,000 tested, 1.1% active;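 active = fluorescence ratio B-score at most minus 3 library SDs, with starting brightness B-score within 2 library SDs, cut at about -5.5 in these data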
Target sequence (O88943 whole entry, looked up): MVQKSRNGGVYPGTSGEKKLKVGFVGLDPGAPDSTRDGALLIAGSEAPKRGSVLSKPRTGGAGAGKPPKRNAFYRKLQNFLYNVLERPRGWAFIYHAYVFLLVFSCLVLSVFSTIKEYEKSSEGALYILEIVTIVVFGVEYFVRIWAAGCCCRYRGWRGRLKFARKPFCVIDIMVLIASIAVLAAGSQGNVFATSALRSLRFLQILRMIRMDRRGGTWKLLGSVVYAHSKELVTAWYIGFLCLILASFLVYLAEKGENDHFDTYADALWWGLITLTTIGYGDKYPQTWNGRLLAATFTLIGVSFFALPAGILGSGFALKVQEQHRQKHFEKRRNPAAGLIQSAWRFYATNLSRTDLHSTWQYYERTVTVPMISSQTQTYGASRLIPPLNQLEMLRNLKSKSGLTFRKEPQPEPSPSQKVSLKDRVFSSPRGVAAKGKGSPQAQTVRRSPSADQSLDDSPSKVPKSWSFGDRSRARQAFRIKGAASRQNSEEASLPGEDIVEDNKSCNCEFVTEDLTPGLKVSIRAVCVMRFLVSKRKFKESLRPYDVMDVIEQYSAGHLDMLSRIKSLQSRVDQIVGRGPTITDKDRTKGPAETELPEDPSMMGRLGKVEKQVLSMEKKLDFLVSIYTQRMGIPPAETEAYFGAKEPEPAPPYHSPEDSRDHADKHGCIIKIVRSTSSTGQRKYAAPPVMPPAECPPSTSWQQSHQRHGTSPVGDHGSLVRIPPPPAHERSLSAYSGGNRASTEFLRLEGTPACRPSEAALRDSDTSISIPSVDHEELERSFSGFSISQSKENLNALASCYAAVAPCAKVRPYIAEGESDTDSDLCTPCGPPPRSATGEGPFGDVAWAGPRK
KCNQ2 enhance = potentiators of rat KCNQ2 potassium channel. Potassium voltage-gated channel subfamily KQT member 2 (Rattus norvegicus), O88943. CHO-K1 KCNQ2, FluxOR thallium flux fluorescence; active compounds read high. B-score at 10 µM. 310,000 tested, 0.54% active. AID 2239, 2010;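 active = fluorescence ratio B-score at least 3 SD of library B-scores, with initial fluorescence B-score within 3 of them, cut at about 5.3 in these data; same plate scores as AID 2156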;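 note: B-score of peak minus minimum over baseline fluorescence ratio after K+ and Tl+ stimulus; positive B-score means potentiation of KCNQ2 with more thallium influx and brighter signal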
Kir21 confirm = mouse Kir2.1 channel blockers, retest, confirmation, cell-based, FluxOR thallium flux, duplicate; Kir2.1-expressing cells, FluxOR thallium flux fluorescence; active compounds read low; 2,300 tested, 41% active; Tl flux remaining, % of negative control (active compounds read low), % at 10 µM; shares compounds with KCNQ2 enhance;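 active = Primary-screen hit whose thallium flux fell at least 3 control SD below untreated wells in both duplicates, with normal baseline fluorescence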;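 note: 0% = blank wells without stimulus and 100% = stimulated no-compound controls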
HEK293 ctr = counter-screen for Kir2.1 inhibitors: effect in parental HEK293 cells; shares compounds with KCNQ2 enhance; FluxOR thallium flux fluorescence; 0% = unstimulated blank wells; FluxOR signal as % of negative control (100 = no effect), % at 10 µM; 2,300 tested, 19% active; AID 2105;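 active = dye signal at least 3 control SD above or below untreated wells in both duplicates, raw fluorescence within 3, either direction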;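 note: percent is based on the flux ratio of peak minus minimum fluorescence over baseline F0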
CHO-K1 ctr = nonspecific thallium flux increase in parental CHO-K1, confirmation, counter-screen for KCNQ2 potentiator project, cell-based, FluxOR thallium flux, duplicate. shares compounds with KCNQ2 enhance. parental CHO-K1 cells, FluxOR thallium flux fluorescence; zero = vehicle mean+3SD, 100% = vehicle-minus-blank window. activity increase over 3SD of controls, % at 10 µM. 1,200 tested, 43% active;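 active = signal rise of at least 3 SD above the untreated control mean, in both duplicate wells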;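 note: counter screen of KCNQ2 potentiator hits so any rise reflects channel-independent effects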
KCNQ1 sel pot = human KCNQ1 channel potentiation off-target, confirmation, selectivity assay for KCNQ2 potentiator project, cell-based, CHO, FluxOR thallium flux; shares compounds with KCNQ2 enhance; CHO KCNQ1 stable, FluxOR thallium flux fluorescence; beyond 3SD, as % of vehicle-control signal; AID 2283, 2010; activation over 3SD threshold, % at 10 µM; 1,200 tested, 28% active;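 active = fluorescence ratio rise of at least 3 SD of vehicle wells above their mean, in both replicate wells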;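 note: 0% = vehicle mean plus 3 SD and 100% = vehicle minus unstimulated blank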
KCNQ2 pot conf = rat KCNQ2 channel potentiators, confirmation, cell-based, CHO, FluxOR thallium flux, duplicate | shares compounds with KCNQ2 enhance | CHO-KCNQ2 cells, FluxOR thallium flux fluorescence | potentiation, less the hit threshold, % at 10 µM | 1,200 tested, 68% active;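 active = fluorescence ratio rising 3 SD or more over the vehicle control mean in both replicates, plus primary screen hit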;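 note: peak minus minimum thallium fluorescence divided by baseline after K/Tl stimulus; 0% = vehicle mean plus 3 SD and 100% = vehicle minus unstimulated blank difference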
Kir2-1 sel = mouse Kir2.1 channel activation off-target, confirmation, selectivity assay for KCNQ2 potentiator project, cell-based, HEK293, FluxOR thallium flux; shares compounds with KCNQ2 enhance; activity over 3SD threshold, % at 10 µM; 1,200 tested, 2% active; HEK293 Kir2.1, FluxOR thallium flux fluorescence;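 active = fluorescence ratio rise of at least 3 SD above the vehicle-control mean, seen in both replicates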;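 note: 0% = vehicle mean plus 3 SD and 100% = vehicle minus no-stimulus blank window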
KCNQ2 W236L MoA = potentiators of retigabine-insensitive KCNQ2 W236L, mechanism study for KCNQ2 potentiator project, cell-based, rat KCNQ2 W236L, CHO, automated patch clamp; shares compounds with KCNQ2 enhance; automated patch clamp current; current increase over 3SD of negative controls (%), active compounds read high, % at 25 µM; 940 tested, 10% active; AID 2558, 2010;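 active = current increase at least 3 SD of the untreated controls above them in both duplicate recordings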
The depositor's hits bear a star; i = inactive; . = not tested or not shown. This is a sample that favours compounds with a hit; in the whole collection about 1.6% have one here.

SMILES	KCNQ2 block	KCNQ2 enhance	Kir21 confirm	HEK293 ctr	CHO-K1 ctr	KCNQ1 sel pot	KCNQ2 pot conf	Kir2-1 sel	KCNQ2 W236L MoA
Cc1ccc(Cl)c(OCCCCN(C)Cc2ccccc2)c1	i	.	20%*	i	.	.	.	.	.
Cc1ccc(/C=C/C(=O)NC(C)c2ccccc2)cc1 (configuration not stated)	i	3.8	.	.	.	.	.	.	.
CCc1ccc(-c2nc(CN3CCC(C(=O)NCc4ccc(F)cc4)CC3)c(C)o2)cc1	i	.	.	.	.	.	.	.	.
COc1ccc(NC(=S)NC(=O)c2ccc(Br)o2)cc1	i	8.5*	i	200%*	-6	-4	39*	-23	i
CCc1ccc(NC(=O)[C@H](Cc2c[nH]c3ccccc23)NC(=O)[C@@H]2Cc3ccccc3CN2)cc1	i	.	.	.	.	.	.	.	.
CCOc1ccc(NC(=O)Cc2ccc(NC3=NC4CS(=O)(=O)CC4S3)cc2)cc1 (configuration not stated)	i	17*	i	i	8.6*	-18	-18	-30	.
COc1ccc(-n2nc(C(=O)NCC(=O)Nc3cccc(Cl)c3)c3ccccc3c2=O)cc1OC	i	.	.	.	.	.	.	.	.
Cc1ccc(C)c(NC(=O)C(c2ccccc2)N2CCOCC2)c1 (configuration not stated)	i	0.15	.	.	.	.	.	.	.
C=C[C@]1(C)C[C@@H](OC(=O)CSCCN(CC)CC)[C@]2(C)C(C)CC[C@]3(CCC(=O)[C@H]32)[C@@H](C)[C@@H]1O (some centres not stated)	i	0.17	.	.	.	.	.	.	.
Cc1nn(-c2ccccc2)c(Cl)c1/C=C1\SC(=S)NC1=O	i	13*	i	412%*	-1	-14	215*	-13	i
CCc1noc(C)c1C(=O)NCCc1ccccc1	i	0.01	.	.	.	.	.	.	.
CCOc1cc(N2CCOCC2)c(OCC)cc1NC(=O)CC12CC3CC(CC(C3)C1)C2	i	23*	i	i	-18	-25	113*	-28	0.7%*
COc1ccc(NC(=O)CN(C)C(=O)c2ccc(S(=O)(=O)Nc3ccccc3F)cc2)cc1	i	1.4	.	.	.	.	.	.	.
Cc1c(C(=O)NC2CCN(Cc3ccccc3)C2)oc2c(Cl)cccc12 (configuration not stated)	i	.	i	i	.	.	.	.	.
Cc1ccc(NC(=O)C2CCN(C(=O)c3ccccc3C)CC2)nc1	i	0.15	.	.	.	.	.	.	.
O=C(O)CCSc1ncnc2sc(-c3ccccc3)cc12	i	9.6*	i	198%*	17*	3.1*	33*	-21	16%*
CCn1c2ccccc2c2cc(Nc3cc(C)nc4ncnn34)ccc21	i	0.69	67%*	i	.	.	.	.	.
Cc1nn(CC(=O)NCCN2CCOCC2)c(=O)c2cc3sccc3n12	i	0.35	.	.	.	.	.	.	.
Cc1cc(N/N=C/c2ccccc2[N+](=O)[O-])nc(-n2nc(C)cc2C)n1	i	5.4*	i	i	-14	-33	-6	-12	.
Cc1ccc(-c2noc(CN(C(=O)CCCN3C(=O)c4ccccc4C3=O)C(C)C)n2)cc1	i	.	.	.	.	.	.	.	.
CC(Oc1ccc(F)cc1Br)c1nc2ccccc2c(=O)[nH]1 (configuration not stated)	i	0.1	.	.	.	.	.	.	.
CC(C)CCn1c2ccccc2c2cc(CC(N)=O)ccc21	i	0.94	i	i	.	.	.	.	.
